Test results as given in PubChem BioAssay.
Calls of active or inactive are those of the source. Unless noted, no rule for the calls is given here.

Columns and labels:
[1] = HepG2 liver cancer cell viability effects, profiling panel, resazurin fluorescence, 24 h, PK04 Diversity Set (AID 1172); details: higher = more signal
[2] = basal S. cerevisiae growth modulation, no modifier, primary screen, OD600, strain BY4716, 24 h, basal condition (AID 1173); details: OD600, 24 h, higher = more signal, called active from +8 up or from −8 down
[3] = MM1S myeloma cell viability, profiling panel, resazurin fluorescence, basal, 24 h, PK04 Diversity Set (AID 1174); details: higher = more signal, called active from +8 up or from −8 down;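 also: MM1S multiple myeloma cell line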
[4] = target: Dihydroorotate dehydrogenase (quinone), mitochondrial (Plasmodium falciparum (isolate 3D7)) (UniProt Q08210); test: PfDHODH enzyme inhibitors, primary screen, biochemical, C-terminal His tag, absorbance 600 nm (AID 1175); details: DCIP absorbance 600 nm, higher = more signal, called active from +8 up or from −8 down;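 also: recombinant parasite enzyme with a five histidine tag at its C terminus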
Dihydroorotate dehydrogenase (quinone), mitochondrial (Plasmodium falciparum (isolate 3D7)), sequence (Q08210 whole entry, looked up): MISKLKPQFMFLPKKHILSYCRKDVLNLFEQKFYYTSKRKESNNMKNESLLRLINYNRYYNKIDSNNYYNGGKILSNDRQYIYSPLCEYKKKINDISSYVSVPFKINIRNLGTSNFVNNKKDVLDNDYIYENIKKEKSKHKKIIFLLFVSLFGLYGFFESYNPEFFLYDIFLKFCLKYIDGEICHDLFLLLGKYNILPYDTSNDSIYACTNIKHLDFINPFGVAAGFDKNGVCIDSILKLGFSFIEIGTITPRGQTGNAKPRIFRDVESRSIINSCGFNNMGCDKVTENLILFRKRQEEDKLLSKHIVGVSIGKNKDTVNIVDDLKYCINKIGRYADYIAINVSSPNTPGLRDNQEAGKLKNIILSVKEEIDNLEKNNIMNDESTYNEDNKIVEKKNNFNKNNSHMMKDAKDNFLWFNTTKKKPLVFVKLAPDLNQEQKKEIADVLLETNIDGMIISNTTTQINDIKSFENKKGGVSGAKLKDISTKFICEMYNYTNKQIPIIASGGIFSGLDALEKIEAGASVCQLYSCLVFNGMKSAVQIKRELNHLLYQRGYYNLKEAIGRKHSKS

[5] = P. aeruginosa biofilm formation inhibitors, primary screen, strain PAO1, LB-PBS medium, absorbance 600 nm (AID 1176); details: P. aeruginosa PAO1 growth/biofilm, A600, 12 h; higher = more signal
[6] = S. cerevisiae RM11-1a growth modifiers, primary screen, strain RM11-1a, OD600, basal, 24 h (AID 1177); details: OD600, 24 h, higher = more signal, called active from +8 up or from −8 down;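 also: cultures grown under basal conditions with no added stressor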
[7] = E. coli acrAB mutant growth effects, primary screen, E. coli filamentation inducers, strain DRC39, OD650, 24 h (AID 1178); details: higher = more signal, called active from +8 up or from −8 down;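 also: growth measured as culture turbidity by optical density at 650 nm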
[8] = E. coli acrAB mutant growth effects, primary screen, E. coli filamentation inducers, strain DRC39, OD650, 48 h (AID 1179);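 also: screen aims at cell division blockers that make cells filament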; details: E. coli DRC39 delta-acrAB growth, higher = more signal, called active from +8 up or from −8 down
[9] = RPMI8226 myeloma cell viability, profiling panel, resazurin fluorescence, basal, 24 h, PK04 Diversity Set (AID 1180); details: higher = more signal;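 also: RPMI8826 multiple myeloma cell line at 5000 cells per well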
[10] = target: E3 ubiquitin-protein ligase XIAP (Homo sapiens) (UniProt P98170); test: XIAP binders, primary screen, biophysical, small-molecule microarray, fluorescence 635 nm (AID 1181); details: small-molecule microarray binding, higher = more signal;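 also: score merges 667 nm emission and signal to noise over triplicate slides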
E3 ubiquitin-protein ligase XIAP (Homo sapiens), sequence (P98170 whole entry, looked up): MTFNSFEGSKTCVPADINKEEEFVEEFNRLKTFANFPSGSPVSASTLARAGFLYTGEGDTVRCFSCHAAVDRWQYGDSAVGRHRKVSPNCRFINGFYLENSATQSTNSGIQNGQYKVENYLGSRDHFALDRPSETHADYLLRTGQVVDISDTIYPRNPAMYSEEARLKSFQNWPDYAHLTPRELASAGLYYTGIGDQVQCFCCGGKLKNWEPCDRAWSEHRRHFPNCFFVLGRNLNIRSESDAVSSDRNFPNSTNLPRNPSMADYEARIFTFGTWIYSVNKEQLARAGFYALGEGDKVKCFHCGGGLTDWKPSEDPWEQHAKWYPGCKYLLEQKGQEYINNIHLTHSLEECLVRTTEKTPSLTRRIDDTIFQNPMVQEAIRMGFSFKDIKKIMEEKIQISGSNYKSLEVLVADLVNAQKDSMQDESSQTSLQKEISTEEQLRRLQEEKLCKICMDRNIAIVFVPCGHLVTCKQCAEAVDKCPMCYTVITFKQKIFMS

[11] = tested on: XIP peptide (Xip251-270) binding; test: small-molecule binders of XIP peptide, primary screen, biochemical, small-molecule microarray, fluorescence 635/667 nm, 0.1 µg/mL protein (AID 1182); details: fluorescent protein binding, 635 nm, higher = more signal, called active from +8 up or from −8 down
XIP peptide (Xip251-270) = test: small-molecule binders of XIP peptide, primary screen, biochemical, small-molecule microarray, fluorescence 635/667 nm, 0.5 µg/mL protein (AID 1183); details: small-molecule microarray binding, fluorescence 635 nm; higher = more signal
[12] = Plasmodium falciparum growth inhibition, primary screen, strain 3D7, DAPI fluorescence, 100 nL (AID 1184);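 also: parasites grown inside human red blood cells in medium with human serum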; details: P. falciparum 3D7 growth, 3 d, higher = more signal
[13] = target: Homeobox protein Hox-A13 (Mus musculus) (UniProt Q62424); test: inhibitors of HoxA13-DNA binding, primary screen, biochemical, fluorescence polarization, labeled oligonucleotide (AID 1185); details: 15 min, higher = more signal, called active from +8 up or from −8 down
Homeobox protein Hox-A13 (Mus musculus), sequence (Q62424 whole entry, looked up): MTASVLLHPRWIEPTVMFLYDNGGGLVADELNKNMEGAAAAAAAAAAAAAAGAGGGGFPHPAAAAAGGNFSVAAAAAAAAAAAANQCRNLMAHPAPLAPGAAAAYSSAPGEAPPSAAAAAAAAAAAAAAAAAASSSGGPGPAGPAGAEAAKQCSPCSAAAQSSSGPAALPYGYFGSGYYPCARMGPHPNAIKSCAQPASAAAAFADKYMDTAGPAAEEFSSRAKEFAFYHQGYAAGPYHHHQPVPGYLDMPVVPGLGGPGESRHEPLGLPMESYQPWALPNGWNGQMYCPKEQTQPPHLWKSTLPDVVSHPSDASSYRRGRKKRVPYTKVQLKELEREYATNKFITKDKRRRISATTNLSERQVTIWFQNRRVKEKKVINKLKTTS

[14] = inhibitors of hydroxyurea-induced Chk1 phosphorylation, primary screen, imaging, HeLa, phospho-Chk1 antibody, percent positive cells (AID 1186); details: hydroxyurea-induced phospho-Chk1 immunofluorescence imaging, higher = more signal
[15] = inhibitors of hydroxyurea-induced Chk1 phosphorylation, primary screen, imaging, HeLa, phospho-Chk1 nuclear intensity (AID 1187); details: hydroxyurea-induced phospho-Chk1 immunofluorescence imaging, higher = more signal

SMILES: [N-]=[N+]=Nc1ccccc1[C@H]1OC(c2ccc(OCCCO)cc2)=N[C@@]1(CCS(=O)(=O)c1ccccc1)C(=O)NCc1ccccc1
- z-score [1]: 0.614
- z-score [2]: -0.008 (inactive)
- z-score [3]: -0.548 (inactive)
- composite z-score [4]: 0.44 (inactive)
- z-score [5]: 0.441 (inactive)
- z-score [6]: -0.22 (inactive)
- z-score [7]: -0.0211 (inactive)
- z-score [8]: -0.77 (inactive)
- z-score [9]: -0.129
- composite z-score [10]: 0.0623
- composite z-score [11]: 0.273 (inactive)
- composite z-score (XIP peptide (Xip251-270)): 0.774
- z-score [12]: -2.48
- z-score [13]: -1.99 (inactive)
- z-score [14]: 0.517 (inactive)
- z-score [15]: 0.227 (inactive)

SMILES: CC(C)OC(=O)C=C1C[C@@H](c2cccc(Cl)c2)O[C@@H](c2cccc(Cl)c2)O1
- z-score [1]: -0.307
- z-score [2]: -2.84 (inactive)
- z-score [3]: 0.147 (inactive)
- composite z-score [4]: -0.516 (inactive)
- z-score [5]: 0.959 (inactive)
- z-score [6]: -0.587 (inactive)
- z-score [7]: -0.581 (inactive)
- z-score [8]: 0.323 (inactive)
- z-score [9]: -1.03
- composite z-score [10]: 0.0307
- composite z-score [11]: 0.262 (inactive)
- composite z-score (XIP peptide (Xip251-270)): -0.226
- z-score [12]: -0.642
- z-score [13]: -2.09 (inactive)
- z-score [14]: 0.193 (inactive)
- z-score [15]: -0.0046 (inactive)

SMILES: CCCCC(=C=CC[C@H](O)c1cccc(OCCO)c1)C[C@H](O)c1ccccn1
- z-score [1]: 1.7
- z-score [2]: -1.1 (inactive)
- z-score [3]: 1.03 (inactive)
- composite z-score [4]: -2.69 (inactive)
- z-score [5]: -0.235 (inactive)
- z-score [6]: -1.49 (inactive)
- z-score [7]: 1.58 (inactive)
- z-score [8]: 1.58 (inactive)
- z-score [9]: 1.83
- composite z-score [10]: -0.188
- composite z-score [11]: 0.0547 (inactive)
- composite z-score (XIP peptide (Xip251-270)): 0.661
- z-score [12]: -1.78
- z-score [13]: -4.75 (inactive)
- z-score [14]: -0.949 (inactive)
- z-score [15]: -0.278 (inactive)

SMILES: COC(=O)[C@]1(Cc2ccccc2)N=C(c2ccc(OCCCO)cc2)O[C@@H]1c1ccccc1N=[N+]=[N-]
- z-score [1]: -2.66
- z-score [2]: -1.45 (inactive)
- z-score [3]: -4.47 (inactive)
- composite z-score [4]: 1.16 (inactive)
- z-score [5]: 1.69 (inactive)
- z-score [6]: 0.285 (inactive)
- z-score [7]: 0.2 (inactive)
- z-score [8]: -1.19 (inactive)
- z-score [9]: -7.02
- composite z-score [10]: 0.336
- composite z-score [11]: 0.062 (inactive)
- composite z-score (XIP peptide (Xip251-270)): 0.685
- z-score [12]: -2.27
- z-score [13]: -2.66 (inactive)
- z-score [14]: -0.566 (inactive)
- z-score [15]: -0.724 (inactive)

SMILES: CC(C)NC(=O)[C@@]1(Cc2ccccc2I)c2ccccc2C(=O)N(Cc2ccccc2Cl)[C@H]1c1ccc(CO)cc1
- z-score [1]: -0.344
- z-score [2]: -0.673 (inactive)
- z-score [3]: 0.179 (inactive)
- composite z-score [4]: 0.0754 (inactive)
- z-score [5]: -0.103 (inactive)
- z-score [6]: 0.818 (inactive)
- z-score [7]: 0.107 (inactive)
- z-score [8]: -0.706 (inactive)
- z-score [9]: -0.0558
- composite z-score [10]: 0.0049
- composite z-score [11]: 0.705 (inactive)
- composite z-score (XIP peptide (Xip251-270)): 0.615
- z-score [12]: 0.0173
- z-score [13]: -3.93 (inactive)
- z-score [14]: -0.0537 (inactive)
- z-score [15]: 0.1 (inactive)

SMILES: C=C(C(=O)CC[C@H](OC(C)=O)c1ccccc1OCCO)C(C)C
- z-score [1]: -1.64
- z-score [2]: -18.4 (active)
- z-score [3]: -1 (inactive)
- composite z-score [4]: -9.12 (active)
- z-score [5]: -0.493 (inactive)
- z-score [6]: -22.2 (active)
- z-score [7]: -0.587 (inactive)
- z-score [8]: -0.573 (inactive)
- z-score [9]: -1.62
- composite z-score [10]: 0.42
- composite z-score [11]: -0.571 (inactive)
- composite z-score (XIP peptide (Xip251-270)): 0.332
- z-score [12]: -2.09
- z-score [13]: -0.163 (inactive)
- z-score [14]: -0.145 (inactive)
- z-score [15]: -0.0797 (inactive)

SMILES: CCN(CC)c1ccc(N2CC=CC34O[C@@H]5C=CCOC(=O)[C@@H]5[C@H]3C(=O)N(CCCCCCO)[C@@H]4C2=O)cc1 (stereo not given in full)
- z-score [1]: 1.35
- z-score [2]: -0.532 (inactive)
- z-score [3]: 1.27 (inactive)
- composite z-score [4]: 0.466 (inactive)
- z-score [5]: -0.152 (inactive)
- z-score [6]: -0.5 (inactive)
- z-score [7]: 0.918 (inactive)
- z-score [8]: 0.701 (inactive)
- z-score [9]: 1.45
- composite z-score [10]: 0.212
- composite z-score [11]: 1.07 (inactive)
- composite z-score (XIP peptide (Xip251-270)): 0.659
- z-score [12]: -0.897
- z-score [13]: -5.54 (inactive)
- z-score [14]: 0.234 (inactive)
- z-score [15]: 0.722 (inactive)

SMILES: CC(=O)NCCCC[C@@H]1NC(=O)[C@H]2C[C@@H](C(=O)O)[C@@H](c3ccc(O)cc3)N2C1=O
- z-score [1]: 0.273
- z-score [2]: -1.35 (inactive)
- z-score [3]: -0.481 (inactive)
- composite z-score [4]: -0.24 (inactive)
- z-score [5]: 0.711 (inactive)
- z-score [6]: 3.29 (inactive)
- z-score [7]: -1.91 (inactive)
- z-score [8]: -0.879 (inactive)
- z-score [9]: 0.002
- composite z-score [10]: 0.5
- composite z-score [11]: 1.01 (inactive)
- composite z-score (XIP peptide (Xip251-270)): 0.764
- z-score [12]: -1.71
- z-score [13]: 4.77 (inactive)
- z-score [14]: 0.402 (inactive)
- z-score [15]: 0.207 (inactive)

SMILES: CC(C)Cc1ccc(CN2CC[C@@H](N)C2)cc1
- z-score [1]: 1.51
- z-score [2]: -12.8 (active)
- z-score [3]: -1.49 (inactive)
- composite z-score [4]: 4.28 (inactive)
- z-score [5]: -0.271 (inactive)
- z-score [6]: -0.0782 (inactive)
- z-score [7]: 1.47 (inactive)
- z-score [8]: 0.611 (inactive)
- z-score [9]: -0.681
- composite z-score [10]: -0.269
- composite z-score [11]: 0.773 (inactive)
- composite z-score (XIP peptide (Xip251-270)): -0.0255
- z-score [12]: -0.423
- z-score [13]: -0.811 (inactive)
- z-score [14]: -0.939 (inactive)
- z-score [15]: -0.735 (inactive)

SMILES: COCCOC(=O)N1C(=O)[C@@]2(c3ccccc31)[C@H](C(N)=O)[C@H]1C(=O)O[C@H](c3ccccc3)[C@H](c3ccccc3)N1[C@@H]2c1ccc(O)cc1
- z-score [1]: -0.755
- z-score [2]: -0.494 (inactive)
- z-score [3]: -0.593 (inactive)
- composite z-score [4]: -0.294 (inactive)
- z-score [5]: 0.806 (inactive)
- z-score [6]: 0.275 (inactive)
- z-score [7]: 0.396 (inactive)
- z-score [8]: 0.787 (inactive)
- z-score [9]: -1.01
- composite z-score [10]: 0.175
- composite z-score [11]: -0.114 (inactive)
- composite z-score (XIP peptide (Xip251-270)): 0.726
- z-score [12]: 0.373
- z-score [13]: -4.73 (inactive)
- z-score [14]: -0.0504 (inactive)
- z-score [15]: -0.194 (inactive)
